This passage reports percent growth inhibition results from the supplement of paper PMC6658780.

SMILES strings stand for the structures. Structures can show the parent of a compound that is named as a salt. ± gives the standard deviation of the averaged measurements.

The test system of the first test is Klebsiella pneumoniae NCTC-13439. In words: percent growth inhibition of drug + antibiotic vs DMSO control; higher = more growth inhibition. As to conditions: antibiotic (0.125x MIC): tigecycline; 7 µM.
`CCN1CCN(c2cc3c(cc2F)c(=O)c(C(=O)O)cn3C2CC2)CC1` [Enrofloxacin]: the percent growth inhibition amounted to 7.12 ± 1.8%.
As for `C[C@H](N)[C@H](O)c1cccc(O)c1` [Metaraminol bitartrate], the percent growth inhibition was 8.48 ± 9.5%.
Take `NC1CCN(c2c(F)cc3c(=O)c(C(=O)O)cn(C4CC4)c3c2Cl)C1` (centres undefined) [Clinafloxacin]: the percent growth inhibition was 14.4 ± 11%.
Consider `COc1c(N2CCNC(C)C2)c(F)cc2c(=O)c(C(=O)O)cn(C3CC3)c12` (centres undefined) [Gatifloxacin], for which the percent growth inhibition is 17.5 ± 19%.
Regarding `COc1c(N2C[C@@H]3CCCN[C@@H]3C2)c(F)cc2c(=O)c(C(=O)O)cn(C3CC3)c12` [Moxifloxacin], the percent growth inhibition came to 14.4 ± 14%.
Regarding `Cc1c(F)c(N2CCNC(C)C2)cc2c1c(=O)c(C(=O)O)cn2C1CC1` (centres undefined) [Grepafloxacin], the percent growth inhibition is 7.09 ± 6.5%.
The same measure, in the same setting: to `CC(=O)CCCCn1c(=O)c2c(ncn2C)n(C)c1=O` [Pentoxifylline] belongs 1.34 ± 3.2%.

Still in this test, the particulars now being: antibiotic (0.125x MIC): tigecycline; 20 µM.
With `CCN1CCN(c2cc3c(cc2F)c(=O)c(C(=O)O)cn3C2CC2)CC1` [Enrofloxacin], the percent growth inhibition stood at 69.6 ± 9.7%.
Turning to `C[C@H](N)[C@H](O)c1cccc(O)c1` [Metaraminol bitartrate], the percent growth inhibition was -12.7 ± 7%.
Take `NC1CCN(c2c(F)cc3c(=O)c(C(=O)O)cn(C4CC4)c3c2Cl)C1` (centres undefined) [Clinafloxacin]: the percent growth inhibition came out at 96.8 ± 4.4%.
On the same count and under the same terms, to `COc1c(N2C[C@@H]3CCCN[C@@H]3C2)c(F)cc2c(=O)c(C(=O)O)cn(C3CC3)c12` [Moxifloxacin] belongs 99.69 ± 0.6%.
`COc1ccc(OC)c(C(O)CNC(=O)CN)c1` (centres undefined) [Midodrine hydrochloride]: the percent growth inhibition was -2.55 ± 3.2%.
For `N=C(NCCCCCCNC(=N)NC(=N)Nc1ccc(Cl)cc1)NC(=N)Nc1ccc(Cl)cc1` [Chlorhexidine], the percent growth inhibition was found to be 100.14 ± 0.079%.
Regarding `CC(=O)CCCCn1c(=O)c2c(ncn2C)n(C)c1=O` [Pentoxifylline], the percent growth inhibition worked out at 4.32 ± 0.75%.
